The source of these data is PubChem BioAssay (NCI).

This is part of a sample that, as a whole, favours compounds with a hit. Of some 83,000 tested, about 20% had one in any assay.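 Single-dose data. Exposure time 48 hours. Values below 10 considered active.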 Unmarked numbers belong to inactive results. Activity calls are given as the source filed them.

Holding throughout (experiment): NCI-60 one-dose screen, 48 h (100 = growth as untreated, 0 = no growth, -100 = all killed)
For one assay, the system named is SK-MEL-2 melanoma. To be noted: 10 µM unless noted.
The next assay deals with EKVX NSCLC. To be noted: 10 µM unless noted.
The next assay deals with SN12C renal. Particulars: 10 µM unless noted.
The subject of a further assay is UO-31 renal. To be noted: 10 µM unless noted.
The test system of a further assay is TK-10 renal. Particulars: 10 µM unless noted.
A further assay deals with ACHN renal. Particulars: 10 µM unless noted.
A further assay concerns CCRF-CEM leukemia. Particulars: 10 µM unless noted.
For a further assay, the system named is MOLT-4 leukemia. To be noted: 10 µM unless noted.
A further assay concerns SR leukemia. To be noted: 10 µM unless noted.
Another assay relates to RPMI-8226 leukemia. To be noted: 10 µM unless noted.
Another assay concerns OVCAR-8 ovarian. Particulars: 10 µM unless noted.
A further assay concerns OVCAR-5 ovarian. To be noted: 10 µM unless noted.
Another assay deals with OVCAR-4 ovarian. Particulars: 10 µM unless noted.
In the next assay the test system is SK-OV-3 ovarian. To be noted: 10 µM unless noted.
For a further assay, the system named is IGROV1 ovarian. Particulars: 10 µM unless noted.
For the next assay, the system named is HS 578T breast. Particulars: 10 µM unless noted.
The subject of another assay is A498 renal. Particulars: 10 µM unless noted.
For the next assay, the system named is OVCAR-3 ovarian. To be noted: 10 µM unless noted.
In a further assay the test system is NCI/ADR-RES ovarian. To be noted: 10 µM unless noted.
A further assay deals with CAKI-1 renal. To be noted: 10 µM.

Take `C[C@H]1C=C(C[C@@H](O)CC#CC#CCCCCC[C@@H](O)[C@H]2CCC(=O)O2)C(=O)O1`: the growth in the assay with SK-MEL-2 melanoma is 118%; in the assay with EKVX NSCLC it was 96.7%; in the assay on SN12C renal it was 105%; in the assay with UO-31 renal it was 81.2%; in the assay on TK-10 renal, 115%; with ACHN renal it was 103%. Further, the growth was 106% in the assay on CCRF-CEM leukemia; 114% in the assay on MOLT-4 leukemia; 121% in the assay with SR leukemia; 114% with RPMI-8226 leukemia; 110% in the assay on OVCAR-8 ovarian; 95.6% in the assay with OVCAR-5 ovarian. Further, the growth in the assay with OVCAR-4 ovarian is 105%; with SK-OV-3 ovarian, 95.5%; in the assay on IGROV1 ovarian, 54.1%; in the assay with HS 578T breast, 117%.

On to `Nc1n[nH]c2cccc(C#Cc3cccc(NC(=O)c4cccc(C(F)(F)F)c4)c3)c12`, for which the growth was 8.52% (active) with SK-MEL-2 melanoma; 65.4% with EKVX NSCLC; 40.7% in the assay on SN12C renal; 3.58% (active) in the assay with UO-31 renal; 41% in the assay on TK-10 renal; 28.6% in the assay on ACHN renal. Also, the growth with A498 renal is 14.9%; with MOLT-4 leukemia, 27.3%; with SR leukemia it was 27.2%; in the assay on RPMI-8226 leukemia, 29.3%; in the assay on OVCAR-8 ovarian, 47.2%; in the assay with OVCAR-5 ovarian, 31.3%. For the same compound, the growth in the assay on OVCAR-4 ovarian is 44.1%; in the assay with SK-OV-3 ovarian, 46.3%; in the assay with OVCAR-3 ovarian it was 49.2%; in the assay on HS 578T breast it was -0.652% (active); in the assay on NCI/ADR-RES ovarian, 43.2%.

Turning to `COc1ccc(C[C@H](N)C(=O)N[C@@H]2[C@@H](CO)OC(n3cnc4c(N(C)C)ncnc43)[C@@H]2O)cc1` (stereo not given in full), the growth was -74.4% (active) with SK-MEL-2 melanoma; -47.2% (active) in the assay on EKVX NSCLC; -13.3% (active) with SN12C renal; 16.2% in the assay on UO-31 renal; -75.7% (active) in the assay with TK-10 renal; 42.8% in the assay on CAKI-1 renal. For the same compound, the growth was -65.6% (active) in the assay with A498 renal; -3.9% (active) with CCRF-CEM leukemia; -22.3% (active) in the assay with MOLT-4 leukemia; -37.7% (active) in the assay on SR leukemia; 12.5% in the assay on RPMI-8226 leukemia; -52.3% (active) with OVCAR-8 ovarian. Also, the growth in the assay with OVCAR-4 ovarian is -32.9% (active); in the assay on SK-OV-3 ovarian, -25.3% (active); in the assay with IGROV1 ovarian, -42.3% (active); in the assay with OVCAR-3 ovarian, -94.7% (active); in the assay on HS 578T breast, 11.8%.

In the case of `CN(C)c1ccc(/C=N/N=C(N)N)cc1`, the growth in the assay on SK-MEL-2 melanoma was 78.6%; with EKVX NSCLC, 89.3%; in the assay on SN12C renal, 82.3%; with UO-31 renal it was 72.5%; with TK-10 renal, 106%; in the assay on ACHN renal, 98.5%. Besides, the growth is 104% in the assay with CCRF-CEM leukemia; 83.2% in the assay on MOLT-4 leukemia; 54.8% in the assay on SR leukemia; 91.1% in the assay with OVCAR-8 ovarian; 116% with OVCAR-5 ovarian; 81.9% in the assay with OVCAR-4 ovarian. Also, the growth in the assay with SK-OV-3 ovarian was 82.5%; with IGROV1 ovarian, 69.8%; in the assay with OVCAR-3 ovarian it was 66.3%; in the assay with HS 578T breast, 78.2%; in the assay with NCI/ADR-RES ovarian it was 50.5%.

`O=C(C[n+]1ccccc1Cl)c1ccc2c(c1)CCCC2`: the growth with SK-MEL-2 melanoma was 103%; in the assay on EKVX NSCLC, 78.9%; in the assay with SN12C renal, 101%; in the assay on UO-31 renal, 93.6%; with TK-10 renal, 92.8%; in the assay with ACHN renal, 105%. The growth in the assay on CCRF-CEM leukemia was 90.6%; in the assay with MOLT-4 leukemia, 73.6%; with RPMI-8226 leukemia it was 90.3%; in the assay on OVCAR-8 ovarian it was 102%; in the assay with OVCAR-5 ovarian, 102%; with OVCAR-4 ovarian it was 83.6%. The growth in the assay on SK-OV-3 ovarian was 99.7%; with IGROV1 ovarian, 107%; in the assay on OVCAR-3 ovarian, 93.6%; with HS 578T breast, 111%; with NCI/ADR-RES ovarian, 109%.

With `COc1ccc(C2CC(c3cc(Cl)c(C)cc3OC)=NN2c2ccc(S(N)(=O)=O)cc2)cc1OC` (stereo not given), the growth in the assay on SK-MEL-2 melanoma is 95.8%; in the assay with EKVX NSCLC, 80.6%; in the assay on SN12C renal, 87.4%; with UO-31 renal, 59.1%; with TK-10 renal, 113%; in the assay on ACHN renal, 84%. The growth was 112% with A498 renal; 91% in the assay with RPMI-8226 leukemia; 73.8% with OVCAR-8 ovarian; 70.6% with OVCAR-5 ovarian; 87.8% in the assay on OVCAR-4 ovarian; 116% in the assay with SK-OV-3 ovarian. The growth was 79.1% with IGROV1 ovarian, 103% in the assay with OVCAR-3 ovarian, 101% in the assay with HS 578T breast and 77.2% in the assay with NCI/ADR-RES ovarian.

`O=C(Nc1ccccc1F)Nc1ccccc1Cl`: the growth was 109% with SK-MEL-2 melanoma; 73.2% in the assay with EKVX NSCLC; 104% in the assay with SN12C renal; 98.2% in the assay with UO-31 renal; 125% in the assay on TK-10 renal; 90.8% in the assay with ACHN renal. Besides, the growth in the assay with A498 renal was 85.8%; in the assay with MOLT-4 leukemia, 69.3%; in the assay on RPMI-8226 leukemia, 78.8%; with OVCAR-8 ovarian, 101%; in the assay with OVCAR-5 ovarian, 102%; in the assay on OVCAR-4 ovarian it was 73%. The growth is 104% with SK-OV-3 ovarian, 102% in the assay on OVCAR-3 ovarian, 103% in the assay on HS 578T breast and 88.9% in the assay with NCI/ADR-RES ovarian.

In the case of `FC(F)(F)c1cn(CCN2CCOCC2)c2ncnc(Cl)c12`, the growth in the assay on SK-MEL-2 melanoma is 41.3%; with EKVX NSCLC, 92.6%; with SN12C renal it was 71.2%; in the assay on UO-31 renal it was -85.5% (active); in the assay with TK-10 renal it was 113%; in the assay with ACHN renal it was 64.7%. For the same compound, the growth with CCRF-CEM leukemia is 12.3%; with MOLT-4 leukemia it was 40.4%; with SR leukemia, -40.3% (active); in the assay on RPMI-8226 leukemia, 99%; in the assay on OVCAR-8 ovarian it was 18.7%; with OVCAR-5 ovarian it was 106%. The growth is 82.4% with OVCAR-4 ovarian; 101% in the assay with SK-OV-3 ovarian; 13.4% with IGROV1 ovarian; 63.3% in the assay with OVCAR-3 ovarian; 81.9% in the assay with HS 578T breast; 92.8% in the assay with NCI/ADR-RES ovarian.

For `CCOC(=O)C1CN(Cc2ccccc2)C(=O)C1=O` (stereo not given), the growth was 114% in the assay with SK-MEL-2 melanoma; 110% in the assay on EKVX NSCLC; 108% in the assay on SN12C renal; 64.3% with UO-31 renal; 113% in the assay on TK-10 renal; 104% in the assay with ACHN renal. Moreover, the growth in the assay with A498 renal was 91.6%; with SR leukemia, 27%; in the assay with RPMI-8226 leukemia, 95.6%; with OVCAR-8 ovarian, 107%; with OVCAR-5 ovarian it was 95.2%; in the assay on OVCAR-4 ovarian it was 91.9%. Moreover, the growth was 107% in the assay on SK-OV-3 ovarian, 109% in the assay on IGROV1 ovarian, 105% in the assay with OVCAR-3 ovarian and 109% with NCI/ADR-RES ovarian.
